# Screens from PubChem.
# Most compounds without a hit are left out; they make up all but 14% or so of the library.
# 4-MU autofl = 4-MU region autofluorescence | compound autofluorescence, 340/450 nm, 4-MU equivalents; active compounds read high | max dye-equivalent concentration, M | hit rate 11% among 59,000 | AID 589; in the data active = max dye-equivalent concentration above about 10 nM; inconclusive = mostly about 1.1 nM to 9.6 nM
#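 Compounds in 100 mM Tris, pH 8.0, incubated 15 min at room temperature, then fluorescence read at 340 nm excitation/450 nm emission. Signal converted to 4-MU dye-equivalent concentration using an on-plate six-point 4-MU standard curve.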
# HSD17B inhib = HSD17B dehydrogenase inhibition. Q99714. recombinant HSD17B10, NADH fluorescence kinetic. Potency, µM (highest dose often 57.1 µM), inactives show at the highest dose activity change, negative = inhibition, actives largely listed as inhibitors. hit rate 7.6% among 75,000. AID 893;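 also: the protocol describes HADH2 (HSD17B10) and not the HSD17B4 of the title; potency is read from the fitted curve at half-maximal effect; % is scaled to controls: 0 for no effect and ±100 for the full control effect; nearly all actives have a fitted effect of over 70% in size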
#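 20 nM HADH2, pH 9.0 Tris/Tween; cpd preinc 15 min RT; start w/ 1 mM NAD+ + 90 uM b-hydroxybutyryl-CoA; kinetic fluor ex360/em450 q30s x 4 min; delta last-first.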
# AID923 = qHTS Assay for Allosteric/Competitive Inhibitors of Caspase-1: Spectroscopic Profiling in AFC Spectral Region; hit rate 1.1% among 75,000; AID 923, 2007; Potency, µM (series often up to 57.5 µM), for inactives: at the top dose fluorescence increase, hits mostly activators; compound fluorescence, AFC spectral region (405/520 nm); also: potency is read from the fitted curve at half-maximal effect; 0% is about no effect
#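 Titrations up to 57 uM read every 20 sec for 3 min (405/520 nm) with 50 nM caspase 1 and 5 uM Ac-WEHD-AFC, pH 7.5 HEPES buffer. Fluorescence-vs-time intercept gave baseline, scaled against on-plate AFC standard.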
# HADH2 inh = HADH2 (human) dehydrogenase inhibition | Q99714 | recombinant HADH2, NADH fluorescence, beta-hydroxybutyryl-CoA | Potency, µM (series often up to 57.1 µM), inactives show top-dose activity change, negative = inhibition, actives largely listed as inhibitors | hit rate 3.4% among 73,000 | AID 886; also: potency is read from the fitted curve at half-maximal effect; % is scaled to controls: 0 for no effect and ±100 for the full control effect; nearly all actives have a fitted effect of over 60% in size
# Target sequence (Q99714 whole entry, looked up, one chain of several): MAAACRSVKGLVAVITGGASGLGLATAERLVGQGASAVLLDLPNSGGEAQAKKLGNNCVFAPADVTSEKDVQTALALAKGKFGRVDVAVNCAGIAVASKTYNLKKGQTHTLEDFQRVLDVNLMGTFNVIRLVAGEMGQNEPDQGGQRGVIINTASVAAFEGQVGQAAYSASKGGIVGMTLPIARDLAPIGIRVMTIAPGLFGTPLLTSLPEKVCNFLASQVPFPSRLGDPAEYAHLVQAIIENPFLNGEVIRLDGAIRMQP
#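 E. coli-expressed His-tagged HADH2 tested at 20 nM in alkaline Tris buffer (pH 9.0); oxidation of 90 uM beta-hydroxybutyryl-CoA with 1 mM NAD+ tracked fluorimetrically for 4 min.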
# A350 autofl = A350 region autofluorescence; Compound autofluorescence, 340/450 nm, Alexa 350 dye-equivalents; active compounds read high; max dye-equivalent concentration, M; hit rate 11% among 59,000; AID 590; in the data active = max dye-equivalent concentration above about 10 nM; inconclusive = mostly about 1.1 nM to 9.6 nM
# CRE Fsk mod = modulators of forskolin-stimulated CRE signaling in CHO cells; CHO CRE-bla reporter (cAMP response element driving beta-lactamase), forskolin EC10, beta-lactamase ratio; Potency, µM (doses to about 38.2 µM), for the others: at the highest dose activity change, negative = inhibition, most hits filed as activators; hit rate 2.5% among 71,000; active = well fitted activation curve with a large enough effect in the signal ratio, with a control signal flat, not every such curve was filed as active; inconclusive = small, poorly fitted or top-dose-only effect, or effect the other way, or a change in a side signal; the % refers to the signal ratio; also: potency is read from the fitted curve at half-maximal effect; % of control where 0% means no effect
#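 CRE-bla CHO reporter cells treated with compound titration plus EC10 NKH 477 (water-soluble forskolin), incubated 3 h at 37 °C; CCF4 loading 2 h at room temperature, 460/530 nm emission ratio read, AC50 values derived for positive or negative modulators.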
# Starred values were filed as active, the others as inactive; i = inactive; ? = inconclusive; nt = not tested or not shown; [ ] = remark or other dose. Unless noted, calls follow the shape of the dose curve; as a rule, active = well fitted curve in the direction sought with a large enough effect; inconclusive = small, poorly fitted or top-dose-only effect, or another doubt; inactive = no such curve, though single readings can be large; an effect the other way counts as inactive or inconclusive.
SMILES,4-MU autofl,HSD17B inhib,AID923,HADH2 inh,A350 autofl,CRE Fsk mod
CCc1ccc(OCC(=O)N(C)C)c(Br)c1,i,9.0%,-3.3%,-0.8%,i,3.8%
CC1CCC/C(=C\Nc2ccccc2C(=O)O)C1=O (stereo unspecified),1.63e-08M*,31.6µM*,2.1%,?,1.87e-08M*,-13.1%
CC(=O)N(Cc1cccnc1)Cc1cc2ccc(C)cc2[nH]c1=O,i,?,-0.3%,2.2%,?,-5.5%
CN(C)c1ccc(-c2cc(NCc3cccnc3)ncn2)cc1,2.4e-07M*,25.1µM*,2.0%,i,2.58e-07M*,?
CCc1ccc(NC(=O)CCNS(=O)(=O)c2cccc3nonc23)cc1,i,-1.2%,-0.6%,-5.7%,i,-7.5%
Cc1cc(=O)[nH]c2cc3oc4ccccc4c3cc12,2.91e-08M*,6.7%[11.4 µM],-3.0%[11.5 µM],19.5%[11.4 µM],2.66e-08M*,?
O=C(OCc1nnc(-c2ccccc2)o1)c1cn(-c2ccccc2)nc1-c1ccccc1,i,25.1µM*,0.4%,4.9%,i,?
COCC(=O)N1CCC2(CCCN(Cc3ccc(C#N)cc3)C2)CC1,i,-2.9%,2.0%,3.8%,i,-2.6%
COc1ccc(Oc2coc3cc(OC(=O)N4CCOCC4)ccc3c2=O)cc1,i,-0.8%,-0.7%,5.6%,i,1.2%
N#Cc1ccccc1NC(=O)c1ccccc1OCC(=O)Nc1ccc2c(c1)oc1ccccc12,i,8.3%,-2.0%,11.4%,i,-6.3%
CNC[C@@H](SC)c1ccc(O)c(O)c1,i,-1.2%[11.4 µM],2.5%[11.5 µM],0.398µM*,i,5.8%[7.6 µM]
CCCn1c(C)nc2c(NCCN3CCOCC3)nc(C)nc21,nt,23.1%,-0.3%,12.7%,nt,4.9%
COCCNc1ncncc1-c1ccccc1OC,i,-8.7%,0.8%,-21.1%,i,-17.1%
O=C1CC(O)(C(F)F)Oc2ccc3ccccc3c21 (stereo unspecified),1.22e-06M*,31.6µM*,6.5%,-11.1%,1.75e-06M*,?
Cc1nc2cnc(Oc3ccccc3)nc2n(C2CC2)c1=O,i,4.0%,-0.4%,2.5%,i,?
N#C/C(=C\c1ccc(O)c(O)c1)C(=O)NCCCCc1ccccc1,nt,-87.5%,-1.5%,?,nt,?
COC(=O)c1ccc(N2CCN(C)CC2)c(NC(=O)c2cc3ccccc3o2)c1,3.33e-08M*,0.3%,-2.2%,-6.9%,3.12e-08M*,0.0%
CCOC(=O)c1snc2c(=O)[nH]cnc12,5.43e-07M*,31.6µM*,6.6%,?,5.05e-07M*,-3.7%
Cc1ccc2[nH]c(=O)c(CN(CCO)C(=O)NCc3ccccc3)cc2c1,i,?,-1.2%,-1.6%,?,1.3%
Nc1cccc(S(=O)(=O)O)c1,nt,?,0.6%,-3.2%,nt,-6.9%
CC(=O)Nc1cc2c(cc1C(=O)C(C)C)OCCO2,3.56e-08M*,?,1.5%,-15.7%,3.08e-08M*,22.1%
CCc1cc2c(=O)c(-c3nc4ccccc4n3C)c(C)oc2c(CN2CCN(C)CC2)c1O,1.22e-07M*,?,1.5%,-26.2%,9.57e-08M*,2.7%
N#Cc1nc(COc2ccccc2F)oc1NCc1ccc(F)cc1,nt,-6.5%,2.9%,-16.1%,nt,7.3%
CCOC(=O)N1CCN(C(=O)c2cc3cc(Br)ccc3oc2=O)CC1,nt,0.6%,4.0%,2.8%,nt,-23.6%
CC(=O)C1(C)OC(N)=C(C#N)C(c2ccccc2)C1(C#N)C#N (stereo unspecified),2e-08M*,nt,nt,nt,2.68e-08M*,nt
SMILES,4-MU autofl,HSD17B inhib,AID923,HADH2 inh,A350 autofl,CRE Fsk mod
COc1c2c(nc3ccccc13)O[C@H]([C@@](C)(O)CO)C2,2.19e-08M*,-3.1%[25.6 µM],-0.6%[25.7 µM],-3.3%[25.6 µM],2.9e-08M*,8.6%[17.1 µM]
CC1(C)CCC2(C(=O)O)CC[C@]3(C)C(=CCC4[C@]5(C)CCC(O)C(C)(C)C5C(O)C[C@]43C)C2C1 (stereo partly specified),nt,?,-0.9%,nt,nt,nt
Cc1ccc(S(=O)(=O)N2CCCN(S(=O)(=O)C3CCS(=O)(=O)C3)CC2)cc1 (stereo unspecified),i,-2.1%,1.3%,-4.6%,i,-1.2%
Cc1ccc(N2CCCCn3c2nc2c3c(=O)n(CC(=O)O)c(=O)n2C)cc1,?,0.0%,-0.1%,-7.7%,?,?
COc1cc(/C=C\C(=O)CC(=O)/C=C\c2ccc(O)c(OC)c2)ccc1O,i,nt,nt,7.94µM*,i,?
CCOC(=O)c1c(NC(=O)c2ccc(S(=O)(=O)N3CCOCC3)cc2)sc2c1CCN(C)C2,1.42e-08M*,7.0%,1.8%,13.2%,2.54e-08M*,15.8µM*
Cc1cc(N2CCCC2)nc(-c2ccccc2O)n1,6.7e-08M*,31.6µM*,0.0%,31.6µM*,7.64e-08M*,12.9%
COC(=O)c1ccc(CSc2ccc3nnc(-c4cccnc4)n3n2)o1,nt,10.2%,1.7%,-11.3%,nt,?
CCOCC(=O)Nc1c(C(=O)Nc2ccc(OC)cc2OC)oc2ccccc12,2.2e-07M*,2.51µM*,-0.7%,338.2%,3.09e-07M*,9.5%
COc1ccc(CNc2oc(COc3ccc(Cl)cc3)nc2C#N)cc1,i,nt,nt,nt,i,nt
Cc1ccc(NC(=O)NC(=O)CN2C(=O)NC3(CCc4ccccc43)C2=O)c(C)c1 (stereo unspecified),i,1.4%,-2.8%,2.6%,i,?
COc1cccc(OCC(=O)Nc2c(C(=O)Nc3ccc(OC)cc3OC)oc3ccccc23)c1,5.84e-08M*,?,0.0%,-14.3%,7.74e-08M*,?
Cc1c(C)c2ccc(OCC(=O)N(C)C)c(C)c2oc1=O,1.75e-08M*,31.6µM*,-1.9%,25.1µM*,1.83e-08M*,?
COc1cc(OC)cc(-c2nc(-c3ccccc3OC)no2)c1,i,5.2%,7.5%,7.4%,i,16.5%
O=C(OCCCC(=O)N1CCOCC1)c1ccccc1,1.2e-08M*,5.2%,1.3%,12.3%,1.45e-08M*,15.5%
CCOc1ccc(C(=O)Nc2c(C(N)=O)oc3ccccc23)cc1,i,24.2%,0.4%,-28.9%,i,8.9%
O=C=Nc1ccc(Cl)c(Cl)c1,nt,4.2%,-1.1%,-2.8%,nt,?
Cc1noc(C)c1-c1nc(Nc2ccncc2)c2ccccc2n1,i,?,-0.1%,31.6µM*,i,?
